TbPYK inhibitor = blocks Trypanosoma brucei pyruvate kinase; Q57TT1; TbPYK enzyme, Kinase-Glo Plus ATP luminescence, 45 min; Potency, µM (titrated, usually from 76.8 µM), without a hit: at the top dose activity, negative = inhibition, hits mostly inhibitors; 410,000 tested, 0.12% active; AID 624173; further: potency means the concentration at half of the fitted maximal effect; nearly all actives have a fitted effect of over 50% in size
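TbPYK + substrate in 50 mM TEA pH 7.2, 100 mM KCl, 10 mM MgCl2, 0.05% BSA, 0.01% Tween-20; cpd pinned; ADP 130 uM final; 45 min RT; Kinase-Glo Plus 10 min; luminescence endpoint.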
FMDV inh = antivirals against foot and mouth disease virus; Potency, µM (series often up to 57.9 µM), inactives show at the top dose activity change, negative = inhibition, most hits filed as inhibitors; 410,000 tested, 1.2% active; FMDV antiviral cell-based qHTS; calls by dose curve; tested in HEK293T cells; further: read-out not given here; potency means the concentration at half of the fitted maximal effect; nearly all actives have a fitted effect of over 45% in size
HCMV inh = inhibitors of human cytomegalovirus | HFF cells, HCMV-luciferase reporter, 72 h; hits give low values | activity change, negative = inhibition, % at 57.5 µM | 410,000 tested, 4.5% active | AID 1259415; in the data active means activity change below about -60%; inconclusive means no clear call, values can overlap the other calls; inactive means above about -39%
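Human foreskin fibroblasts infected with luciferase-reporter HCMV at MOI 1 PFU/cell, compounds at two doses. Luciferase measured 72 h post infection; normalized to buffer-only basal and Salinomycin (10uM) controls.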
FBPA Giardia inh = inhibitors of Giardia lamblia fructose-1,6-bisphosphate aldolase | AID 2451 | purified Giardia FBPA | Potency, µM (series often up to 59.6 µM), inactives show at the highest dose activity, negative = inhibition, usual class: inhibitors | 290,000 tested, 0.71% active; further: potency means the concentration at half of the fitted maximal effect; nearly all actives have a fitted effect of over 55% in size
Target sequence (A8B2U2 whole entry, looked up): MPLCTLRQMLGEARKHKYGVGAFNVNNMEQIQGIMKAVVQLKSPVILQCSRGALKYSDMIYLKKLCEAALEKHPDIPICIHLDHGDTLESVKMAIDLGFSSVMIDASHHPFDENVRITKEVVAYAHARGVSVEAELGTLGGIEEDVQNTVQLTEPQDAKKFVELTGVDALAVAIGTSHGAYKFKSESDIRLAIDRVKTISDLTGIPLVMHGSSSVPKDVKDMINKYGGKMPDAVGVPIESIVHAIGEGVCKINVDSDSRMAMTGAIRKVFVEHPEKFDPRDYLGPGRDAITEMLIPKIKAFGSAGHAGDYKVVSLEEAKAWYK
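Giardia FBPA (40 nM reagent) was preincubated 10 min at RT with compound (up to 57.5 uM final), then substrate plus GAPDH/TPI/NAD/arsenate coupling system with diaphorase/resazurin was added; resorufin fluorescence (525/598 nm) was read after 20 min.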
Sm TGR block = S. mansoni TGR enzyme inhibition | Potency, µM (highest dose often 114 µM), for inactives: at the highest dose activity change, negative = inhibition, most hits filed as inhibitors | purified TGR, DTNB reduction, TNB absorbance 405 nm | Q962Y6 | 360,000 tested, 3% active | AID 485364; further: potency means the concentration at half of the fitted maximal effect; nearly all actives have a fitted effect of over 60% in size
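First, TGR (20 nM dispensed) and NADPH were mixed with compound. Second, a 15 min room-temperature incubation followed. Third, further NADPH and then DTNB were added to start the reaction. Finally, TNB absorbance was monitored kinetically.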
RE007 growth inh = less growth of the S. pombe RE007 Vpr strain | S. pombe RE007 Vpr strain, BacTiter-Glo ATP luminescence, 24 h | Potency, µM (series often up to 92.2 µM), for inactives: at the top dose activity change, negative = less growth, actives largely listed as inhibitors | 360,000 tested, 0.21% active | AID 651644; active means well fitted falling curve with a large enough effect; inconclusive means small, poorly fitted or top-dose-only effect; inactive means no such curve, though single readings can be large or run the other way; further: potency means the concentration at half of the fitted maximal effect; nearly all actives have a fitted effect of over 50% in size
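Fission yeast RE007 carrying one integrated HIV-1 vpr copy, seeded at OD 0.01 in PMG+AL medium with 23 nL pinned compound. Grown 24 h at 30 degrees; viability read by BacTiter-Glo luminescence after 5 min.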
An asterisk follows results filed as active; ? = inconclusive; · = no result given; [ ] = dose if it differs, or a comment. Sampled rows, rich in hits. Any-hit rate of the full collection: about 7.7%. Unless noted, the call rests on the fitted dose curve; in most records, active means well fitted curve in the direction sought with a large enough effect; inconclusive means small, poorly fitted or top-dose-only effect, or another doubt; inactive means no such curve, though single readings can be large; an effect the other way counts as inactive or inconclusive. On the % scale 0 is the no-effect control and ±100 the full control effect.

SMILES | TbPYK inhibitor | FMDV inh | HCMV inh | FBPA Giardia inh | Sm TGR block | RE007 growth inh
Cc1ccc(NC(=O)CC2OC(=O)c3ccccc32)cc1S(=O)(=O)N1CCCCCC1 (stereo unspecified) | -8.7% | -28.4% | -3.3 | · | 25.1µM* | 2.7%
OC(c1cccc(Cl)c1)c1nc(/C=C/c2ccc(C(F)(F)F)cc2)cs1 (stereo unspecified) | -5.3% | -22.4% | -0.7 | · | · | ?
COc1ccc(-c2nnc3n(CCc4ccccc4)c(=O)c4ccccc4n23)c(OC)c1 | -2.4% | 28.2µM* | 72.4 | -0.8% | -3.4% | 1.4%
Cc1cccc(NC(=O)c2cc3c(=O)n4cccc(C)c4nc3s2)c1C | -1.9% | -3.7% | 21.9 | · | 0.2% | ·
Cc1ccc(-c2cc(C(=O)Nc3sc4c(c3C(=O)NCc3ccco3)CCC4)[nH]n2)c(O)c1 | 2.7% | 25.1µM* | -6.7 | -2.3% | 3.7% | 9.5%
Cc1ccnc(NCc2ccccc2O)c1 | 4.7% | 16.8% | -13.9 | -9.7% | -6.4% | -4.4%
CCNC(=O)CC1C(=O)N(c2ccccc2)C(=O)N1Cc1ccc(F)cc1 (stereo unspecified) | 1.2% | -9.9% | -7.5 | · | 0.1% | ·
Cc1ccc(CN2CCN(Cc3ccc4cc(F)ccc4n3)CC2CCO)o1 (stereo unspecified) | -3.5% | -12.6% | -14.0 | -12.3% | 17.8µM* | 0.4%
COc1ccc(OC)c(Nc2cc(-c3ccccc3)nc(N)n2)c1 | 5.4% | -12.4% | -89.6* | -8.0% | -6.2% | 11.1%
Cc1cccc(NC(=O)COC(=O)c2ccc(S(=O)(=O)N3CCCCCC3)cc2)c1 | -9.9% | -7.1% | -99.2* | · | -3.7% | 5.3%
CCN1/C(=C/C(=O)c2ccco2)Sc2ccccc21 | 2.8% | 35.4% | 146.4 | ? | 20µM* | -23.8%
Cc1cnc(C)c(-c2ccc(O)c(CN3CCN(C=O)CC3)c2)n1 | · | -11.4% | · | · | · | ·
Cc1ccccc1S(=O)(=O)Cc1ccc(C(=O)N2CCN(c3cccc(Cl)c3)CC2)o1 | -4.2% | -9.2% | -32.0 | · | 2.7% | ·
CC(=O)c1c2c(cc3c(N(C)C)cccc13)CC(CO)(CO)C2 | · | · | -16.7 | · | · | ·
COc1ccc(C2=CC(c3sccc3C)n3nnnc3N2)cc1 (stereo unspecified) | -17.7% | 24.6% | 65.0 | -12.9% | 35.5µM* | -19.7%
CN(N=O)C(=O)N[C@@H]1[C@@H](O)[C@H](O)[C@@H](CO)O[C@@H]1O | · | · | -10.3 | · | · | ·
COc1ccc(N2CCN(C(=O)c3nn(C)c4c3CSc3ccccc3-4)CC2)cc1 | -9.0% | -17.6% | ? | · | -8.1% | ·
COc1ccc(OCC2CN(Cc3ccccc3)S(=O)(=O)CCO2)cc1 (stereo unspecified) | · | · | -0.8 | · | · | ·
Cc1nc([N+](=O)[O-])c(Br)n1Cc1ccc(Cl)c(Cl)c1 | -4.0% | 17.8µM* | 51.9 | 1.0% | 8.9% | 40.7%
COC(=O)c1cc(NC(=O)c2ccc([N+](=O)[O-])cc2)c(=O)oc1C | -5.9% | -5.7% | -10.8 | -1.8% | 56.2µM* | 3.2%
Cc1cccc(N2CCN(C(=O)c3ccc4c(Cl)c5c(nc4c3)CCCC5)CC2)c1C | -1.2% | -12.6% | -29.4 | · | -0.1% | ·
CCC1C(=O)C(C)(C)C(=O)OC1c1ccc([N+](=O)[O-])cc1 (stereo unspecified) | -8.1% | -18.1% | 59.1 | 1.9% | -16.5% | -0.1%
O=C1NC(=O)N(c2ccc3c(c2)OCO3)C(=O)/C1=C/c1ccc(N2CCCC2)o1 | -12.2% | -4.0% | -36.7 | -0.2% | ? | 3.9%
CC1CN(C(NC(=O)c2ccccc2)C(Cl)(Cl)Cl)CC(C)O1 (stereo unspecified) | -0.1% | -13.5% | 6.6 | 4.1% | 20µM* | 0.9%
O=C(N/N=C/c1c(O)n(-c2ccccc2)c(=O)[nH]c1=O)c1ccncc1 | 2.6% | -7.5% | 16.1 | -0.4% | 39.8µM* | -8.7%
SMILES | TbPYK inhibitor | FMDV inh | HCMV inh | FBPA Giardia inh | Sm TGR block | RE007 growth inh
Cc1ccccc1-c1cccc(CN2CCc3nnc(C(C)NC(=O)c4cccnc4)n3CC2)c1 (stereo unspecified) | · | -5.5% | · | · | · | ·
O=C1CC(=O)OC(c2ccc([N+](=O)[O-])cc2)O1 | -32.1% | 10µM* | · | · | · | ?
CSc1ncc(C(=O)Nc2cc(C)cc(C)c2)c(-c2ccccc2)n1 | -3.4% | -15.2% | -3.9 | · | -6.6% | ·
COC(=O)c1c(C)sc(-c2c(-c3ccc4c(c3)OCCO4)[nH]c3c2c(=O)[nH]c(=O)n3C)c1O | -4.9% | -2.1% | 33.8 | · | -8.1% | ·
Cc1ccc(CN2CCN(Cc3cnn(-c4ccc(F)cc4)c3)CC2CCO)o1 (stereo unspecified) | -1.3% | -23.8% | 7.8 | 0.4% | -18.7%[57.1 µM] | -7.8%
COC(=O)Cc1ccc(NC(=O)c2ccc(NC(=O)c3ccco3)cc2)cc1 | 0.0% | -14.0% | -82.9* | 0.1% | 11.6% | -9.5%
CCOC(=O)C(=CNNc1cccc(Cl)c1)C(=O)OCC | -17.2% | 1.6% | 23.9 | -13.0% | 8.91µM* | 78.0%
Cc1ccc2c(c1)CCCN2C(=O)c1ccoc1C | -2.7% | 7.2% | 2.8 | -7.1% | 50.1µM* | 21.9%
COC(=O)[C@H](Cc1ccccc1)N1CC=CS1(=O)=O | · | · | 3.5 | · | · | ·
O=C(COC(=O)c1c2c(nc3ccccc13)/C(=C/c1ccco1)CC2)NC1CCCC1 | -12.0% | 12.0% | -12.1 | ? | 5.01µM* | -10.8%
CCC1S/C(=N/N=C/c2ccco2)N(Cc2ccccc2C)C1=O (stereo unspecified) | -0.6% | -6.8% | -19.8 | 0.5% | 39.8µM* | 17.8%
CCC[n+]1c2ccccc2cc2ccccc21 | -0.6% | ? | -70.0* | -25.7% | ? | -22.7%
O=C(c1ccco1)n1c(=S)nc2ccccn21 | -18.6% | 76.2% | 8.3 | ? | 50.1µM* | -4.3%
O=C1OC(c2ccccc2)=N/C1=C\C=C\c1ccco1 | -6.1% | -7.0% | -10.1 | -1.3% | ? | -1.3%
COc1ccccc1N(CC(=O)Nc1ccccc1C)S(C)(=O)=O | 5.9% | · | -60.9* | -0.9% | -0.2% | -1.2%
Cc1ccccc1Cn1c2ccccc2c2cnn(CC(=O)NCC(C)c3ccccc3)c(=O)c21 (stereo unspecified) | 0.0% | -13.3% | -0.5 | · | -0.4% | ·
O=C(NCc1cc(F)cc(F)c1)[C@H]1[C@H](CO)[C@H]2Cn3c(cccc3=O)[C@@H]1N2C(=O)c1ccccn1 | · | · | -10.2 | · | · | ·
CC(C)C(c1nnnn1Cc1ccco1)N1CCC(C(N)=O)CC1 (stereo unspecified) | -9.9% | -7.3% | -37.8 | -5.4% | 44.7µM* | 7.0%
COc1ccc2c(c1)c1c(c(=O)n(-c3ccccc3C)c(=O)n1Cc1c(F)cccc1Cl)n2C | -12.4% | -10.0% | 10.4 | · | 18.8% | ·
